# Laboratory results: PubChem BioAssay (NCATS)
# Where “and” joins values, the source holds several entries; their conditions need not be identical. Identical values can stand only once. Results filed as inconclusive are left out. Calls of active or inactive are those of the source. The call rests on the fitted dose curve; in most records, active means well fitted inhibition curve with a large enough effect; inconclusive means small, poorly fitted or top-dose-only effect; inactive means no such curve, though single readings can be large or run the other way.
# Target: Cytochrome P450 2C19 (Homo sapiens) (UniProt P33261)
# Sequence (P33261 whole entry, looked up): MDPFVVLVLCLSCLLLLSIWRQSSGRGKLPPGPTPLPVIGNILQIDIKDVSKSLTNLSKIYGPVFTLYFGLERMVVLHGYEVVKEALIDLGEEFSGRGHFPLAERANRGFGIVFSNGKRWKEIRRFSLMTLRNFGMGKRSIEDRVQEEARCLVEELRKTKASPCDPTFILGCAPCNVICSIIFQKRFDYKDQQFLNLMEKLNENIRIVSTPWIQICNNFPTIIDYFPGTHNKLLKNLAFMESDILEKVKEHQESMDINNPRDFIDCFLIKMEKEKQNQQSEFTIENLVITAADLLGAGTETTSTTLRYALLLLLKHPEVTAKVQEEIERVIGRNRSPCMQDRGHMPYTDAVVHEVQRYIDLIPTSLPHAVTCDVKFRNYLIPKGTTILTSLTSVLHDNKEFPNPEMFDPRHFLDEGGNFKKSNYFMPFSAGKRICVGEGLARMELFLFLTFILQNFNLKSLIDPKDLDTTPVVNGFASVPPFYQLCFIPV
# Assay: qHTS Assay for Inhibitors and Substrates of Cytochrome P450 2C19 (AID 899); further: nearly all actives have a fitted effect of over 60% in size
# Conditions: recombinant CYP2C19, luciferin-H EGE luminescence; series mostly up to 11.4 µM; activity, negative = inhibition: at the top concentration
# Procedure, shortened: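 In 50mM KPO4, the reaction held 5nM enzyme and KM-level (10uM) Luciferin-H EGE; it ran 60 min at 37C after NADPH regeneration and a 10 min compound preincubation. Luminescence values were scaled to 57uM ketoconazole as complete inhibition.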
# On the % scale 0 is the no-effect control and ±100 the full control effect; potency means the concentration at half of the fitted maximal effect.
SMILES,"activity, negative = inhibition",Potency
O=C1C=CC2(OCCCO2)C(Br)=C1,41.7% (inactive),–
O=Cc1ccc(OC2C=CC(c3ccccc3)OC2CO)cc1 (stereo unspecified),-15.5% (inactive),–
COc1ccc(O[C@H]2C=C[C@@H](c3ccccc3)O[C@H]2COC(=O)CC/C(C)=N/OCC[C@@H]2C=C[C@H](OC(C)=O)[C@H](COC(C)=O)O2)cc1,–,0.398 µM (active)
COc1cccc(/C=C/C2=CC3(C)CC2(C)C(c2cccc(OC)c2)CC3=O)c1 (stereo unspecified),–,2 µM (active)
CCN1C(C)=C(C(=O)OC)C(c2ccccc2)N2C(=O)[C@@]3(C(=O)OC)O[C@@]12C1C(=O)N(C)C(=O)C13 (stereo partly specified),20.4% (inactive),–
CCCNC(=O)OC[C@H]1O[C@@H](CCO/N=C\[C@@H](NS(=O)(=O)c2ccc(C)cc2)[C@H](C)/C=C\CC(=O)OC)C=C[C@@H]1Oc1ccc(OC)cc1,–,3.16 µM (active)
C=CCC1C=CC(OC(=O)OCC)C(COC(=O)OCC)O1 (stereo unspecified),–,0.794 µM (active)
CC1(C)OC(C(O)(c2cc(F)c(F)c(F)c2)c2cc(F)c(F)c(F)c2)C(C(O)(c2cc(F)c(F)c(F)c2)c2cc(F)c(F)c(F)c2)O1 (stereo unspecified),-19.5% (inactive),–
COC(=O)C/C=C\[C@@H](C)[C@@H](/C=N\O[C@@H](C)c1cc(-c2c(C)cc(C)cc2C)no1)NS(=O)(=O)c1ccc(C)cc1,–,3.16 µM (active)
COc1ccc(/C=C/NC(=O)Cc2ccc(OC)c(OC)c2)cc1,130% (inactive),–
COc1ccc(O[C@H]2C=C[C@@H](c3ccccc3)O[C@H]2COC(=O)CC/C(C)=N\O[C@@H](C)c2cn([C@H](CO)Cc3ccccc3)nn2)cc1,–,63.1 nM (active) and 631 nM (active)
